Experimental data published in PubChem BioAssay (Tox21).
Unmarked numbers belong to inactive results. A call without a number means that no potency is given here. The source made the active and inactive calls. Unless noted, the call rests on the fitted dose curve; in most records, active means well fitted curve in the direction sought with a large enough effect in the repeat runs; inconclusive means weak or mixed curves; inactive means no such curve, though single readings can be large; an effect the other way counts as inactive or inconclusive.

Key:
[1] = qHTS assay to identify small molecule antagonists of the estrogen receptor alpha (ER-alpha) signaling pathway - cell viability counter screen (AID 743074; calls by dose curve;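 further: HEK293 cells carrying ER-alpha-UAS-bla reporter stimulated with 17beta-estradiol; nearly all actives have a fitted effect of over 45% in size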; further: potency means the concentration at half of the fitted maximal effect)
[2] = qHTS assay to identify small molecule antagonists of the estrogen receptor alpha (ER-alpha) signaling pathway using the BG1 cell line - cell viability counter screen (AID 743081);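 further: compound given together with 17beta-estradiol as the ER stimulus; nearly all actives have a fitted effect of over 45% in size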
[3] = target: Aromatase (Homo sapiens) (UniProt P11511); assay: qHTS assay to identify aromatase inhibitors (AID 743083); further: nearly all actives have a fitted effect of over 55% in size; further: potency means the concentration at half of the fitted maximal effect
[4] = qHTS assay to identify aromatase inhibitors - cell viability counter screen (AID 743084);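 further: cells stimulated with testosterone during compound exposure; nearly all actives have a fitted effect of over 55% in size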
[5] = target: Aryl hydrocarbon receptor (Homo sapiens) (UniProt P35869); assay: qHTS assay to identify small molecule that activate the aryl hydrocarbon receptor (AhR) signaling pathway (AID 743085); further: nearly all actives have a fitted effect of over 15% in size; further: potency means the concentration at half of the fitted maximal effect;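 on activation: HG2L7.5c1 human HepG2 liver cells with stably integrated DRE-driven firefly reporter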
In short: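 Cell line HG2L7.5c1 (human hepatoma, 20× DRE-luc). Plated, 5 h 37C, compound/DMSO added, 24 h 37C. CellTiter-Fluor 30 min 37C → fluorescence; then ONE-Glo 30 min RT → luminescence.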

[6] = qHTS assay to identify small molecule that activate the aryl hydrocarbon receptor (AhR) signaling pathway - cell viability counter screen (AID 743086);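 further: HepG2 liver cells carrying the AhR DRE luciferase reporter; nearly all actives have a fitted effect of over 45% in size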
In short: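 Cytotoxicity counter screen: CellTiter-Fluor signal (30 min, 37 C) in 4000 HepG2 cells/well carrying the DRE-luciferase reporter, following 24 h compound exposure at 37 C.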

[7] = target: Peroxisome proliferator-activated receptor gamma (Homo sapiens) (UniProt P37231); assay: qHTS assay to identify small molecule agonists of the peroxisome proliferator-activated receptor gamma (PPARg) signaling pathway (AID 743094; active means well fitted activation curve with a large enough effect in the signal ratio in the repeat runs, not every such curve was filed as active; inconclusive means weak or mixed curves, or effect the other way; inactive means no such curve, though single readings can be large or run the other way; the % refers to the signal ratio)
In short: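 GeneBLAzer PPARg UAS-bla HEK293H cells were plated, rested 5 h, then exposed to compounds for 17 h at 37C. Beta-lactamase activity was read by LiveBLAzer B/G FRET substrate fluorescence after 1 h at room temperature.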

[8] = qHTS assay to identify small molecule phospholipidosis (PLD) inducers (AID 1259344; active means well fitted curve in the direction sought with a large enough effect; inconclusive means small, poorly fitted or top-dose-only effect, or another doubt; inactive means no such curve, though single readings can be large; an effect the other way counts as inactive or inconclusive)
In short: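 Fluorescent phospholipid staining (LipidTOX Red) measured by automated microscopy in fixed HepG2 cells after 24 h treatment; nuclei counterstained with Hoechst 33342; amiodarone as reference inducer.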

[9] = target: Nuclear receptor subfamily 1 group I member 2 (Rattus norvegicus) (UniProt Q9R1A7); assay: Rat pregnane X receptor (rPXR) activation by small molecules, qHTS assay (AID 1346983); settings: rPXR luciferase reporter cells, One-Glo luminescence, 24 h; max activation: active compounds read high; further: nearly all actives have a fitted effect of over 20% in size; further: potency means the concentration at half of the fitted maximal effect
In short: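 Luminescent readout (One-Glo luciferase, 30 min room temperature) followed 24 hr compound treatment at 37 C of rPXR cells plated 2,000 per well and preincubated 5hr; qHTS format with compounds delivered in DMSO.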

[10] = target: Nuclear receptor subfamily 1 group I member 2 (Homo sapiens) (UniProt O75469); assay: CYP3A4 induction through human pregnane X receptor (PXR) by small molecules, qHTS assay (AID 1346984); further: nearly all actives have a fitted effect of over 40% in size
In short: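 DPX-2 HepG2 cells carrying a PXR response element and CYP3A4-promoter luciferase construct, treated with compounds 24 hr at 37C. Then P450-Glo CYP3A4 Luciferin-IPA substrate (3uM final) for 3 hr at 37C, One-Glo added, luminescence read.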

[11] = target: Nuclear receptor subfamily 1 group I member 2 (Homo sapiens) (UniProt O75469); assay: Human pregnane X receptor (PXR) activation by small molecules, qHTS assay (AID 1346985); further: nearly all actives have a fitted effect of over 40% in size
In short: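 DPX-2 cells (HepG2 co-transfected with a PXR response element and a CYP3A4-promoter luciferase construct) were seeded at 2,000 per well, rested 5 hr at 37C, then exposed to DMSO-dissolved compounds for 24 hr. Activation was read as luciferase luminescence.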

[12] = qHTS assay to identify small molecule antagonists of the thyroid receptor (TR) signaling pathway - cell viability counter screen (AID 743064); further: nearly all actives have a fitted effect of over 50% in size; further: potency means the concentration at half of the fitted maximal effect
In short: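 Fluorescence from CellTiter-Fluor, added after 23.5 h exposure at 37 °C, reported viability of GH3.TRE-Luc cells co-treated with compound and 1 nM T3. Measured in the same wells as the luciferase TR readout.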

[13] = qHTS assay to identify small molecule antagonists of the thyroid receptor (TR) signaling pathway (AID 743065); further: nearly all actives have a fitted effect of over 55% in size; further: potency means the concentration at half of the fitted maximal effect
In short: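 Antagonism measured as loss of luciferase signal in GH3 cells stably carrying a TRE-luciferase reporter, co-treated with compound and T3 (1 nM final) for 23.5 h at 37 C. Viability was read in the same well by CellTiter-Fluor.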

[14] = system: thyroid hormone receptor (rat, GH3 cells); assay: qHTS assay to identify small molecule agonists of the thyroid receptor (TR) signaling pathway (AID 743066; calls by dose curve)
[15] = target: Estrogen receptor (Homo sapiens) (UniProt P03372); assay: qHTS assay to identify small molecule agonists of the estrogen receptor alpha (ER-alpha) signaling pathway (AID 743075; calls by dose curve; further: potency means the concentration at half of the fitted maximal effect)
[16] = target: Estrogen receptor (Homo sapiens) (UniProt P03372); assay: qHTS assay to identify small molecule agonists of the estrogen receptor alpha (ER-alpha) signaling pathway using the BG1 cell line (AID 743079); settings: BG1Luc4E2 cells, ERE-luciferase agonist, 22 h; activation: at 70.3 µM (top of the series); further: nearly all actives have a fitted effect of over 20% in size; further: potency means the concentration at half of the fitted maximal effect
[17] = qHTS assay to identify small molecule antagonists of the estrogen receptor alpha (ER-alpha) signaling pathway using the BG1 cell line (AID 743080; calls by dose curve;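 further: BG1 cells stimulated with 17beta-estradiol alongside compound; nearly all actives have a fitted effect of over 25% in size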)
In short: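 Quantitative HTS on the Tox21 10K library: BG1 cells with endogenous ER-alpha and ERE-luciferase reporter, 17beta-estradiol stimulation, 21.5 h compound exposure, luminescence endpoint with parallel fluorescence cytotoxicity counter-read.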

[18] = target: Estrogen receptor (Homo sapiens) (UniProt P03372); assay: qHTS assay to identify small molecule antagonists of the estrogen receptor alpha (ER-alpha) signaling pathway (AID 743069; active means well fitted curve in the direction sought with a large enough effect in the signal ratio in the repeat runs, not every such curve was filed as active; inconclusive means weak or mixed curves, or effect the other way; inactive means no such curve, though single readings can be large or run the other way; the % refers to the signal ratio)
In short: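 Compound effects are measured against 17beta-estradiol stimulation in HEK293 cells with a UAS-controlled beta-lactamase reporter for ER-alpha. Exposure lasts 18 hr at 37C; LiveBLAzer B/G FRET substrate follows for 2 hr at room temperature.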

Sequence of Estrogen receptor (Homo sapiens) (P03372 whole entry, looked up): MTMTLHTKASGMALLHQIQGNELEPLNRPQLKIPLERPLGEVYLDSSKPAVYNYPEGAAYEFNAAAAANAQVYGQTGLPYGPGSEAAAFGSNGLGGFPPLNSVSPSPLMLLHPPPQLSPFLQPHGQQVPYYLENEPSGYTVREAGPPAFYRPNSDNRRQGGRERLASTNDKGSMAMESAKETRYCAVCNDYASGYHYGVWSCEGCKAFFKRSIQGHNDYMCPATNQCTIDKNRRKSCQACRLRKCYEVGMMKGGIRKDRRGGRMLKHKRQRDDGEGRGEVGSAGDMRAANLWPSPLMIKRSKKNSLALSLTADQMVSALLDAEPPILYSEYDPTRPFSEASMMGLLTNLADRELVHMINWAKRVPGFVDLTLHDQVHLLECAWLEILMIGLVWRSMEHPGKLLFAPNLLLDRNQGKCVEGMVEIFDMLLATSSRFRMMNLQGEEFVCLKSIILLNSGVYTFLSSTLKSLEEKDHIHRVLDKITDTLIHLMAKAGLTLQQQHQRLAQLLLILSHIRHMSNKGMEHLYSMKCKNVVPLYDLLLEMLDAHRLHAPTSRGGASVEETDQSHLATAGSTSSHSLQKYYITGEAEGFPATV
Sequence of Nuclear receptor subfamily 1 group I member 2 (Rattus norvegicus) (Q9R1A7 whole entry, looked up): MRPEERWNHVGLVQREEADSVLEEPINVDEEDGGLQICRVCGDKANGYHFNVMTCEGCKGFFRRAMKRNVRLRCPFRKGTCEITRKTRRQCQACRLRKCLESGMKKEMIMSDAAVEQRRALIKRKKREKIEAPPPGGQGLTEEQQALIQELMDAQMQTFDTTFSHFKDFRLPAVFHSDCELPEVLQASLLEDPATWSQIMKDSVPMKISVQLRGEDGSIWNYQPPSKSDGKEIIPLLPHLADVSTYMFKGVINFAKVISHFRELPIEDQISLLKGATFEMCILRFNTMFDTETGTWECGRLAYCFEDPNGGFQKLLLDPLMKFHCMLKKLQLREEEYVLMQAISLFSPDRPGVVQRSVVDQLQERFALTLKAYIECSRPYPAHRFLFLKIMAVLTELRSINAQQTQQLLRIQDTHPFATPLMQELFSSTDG
Sequence of Aryl hydrocarbon receptor (Homo sapiens) (P35869 whole entry, looked up): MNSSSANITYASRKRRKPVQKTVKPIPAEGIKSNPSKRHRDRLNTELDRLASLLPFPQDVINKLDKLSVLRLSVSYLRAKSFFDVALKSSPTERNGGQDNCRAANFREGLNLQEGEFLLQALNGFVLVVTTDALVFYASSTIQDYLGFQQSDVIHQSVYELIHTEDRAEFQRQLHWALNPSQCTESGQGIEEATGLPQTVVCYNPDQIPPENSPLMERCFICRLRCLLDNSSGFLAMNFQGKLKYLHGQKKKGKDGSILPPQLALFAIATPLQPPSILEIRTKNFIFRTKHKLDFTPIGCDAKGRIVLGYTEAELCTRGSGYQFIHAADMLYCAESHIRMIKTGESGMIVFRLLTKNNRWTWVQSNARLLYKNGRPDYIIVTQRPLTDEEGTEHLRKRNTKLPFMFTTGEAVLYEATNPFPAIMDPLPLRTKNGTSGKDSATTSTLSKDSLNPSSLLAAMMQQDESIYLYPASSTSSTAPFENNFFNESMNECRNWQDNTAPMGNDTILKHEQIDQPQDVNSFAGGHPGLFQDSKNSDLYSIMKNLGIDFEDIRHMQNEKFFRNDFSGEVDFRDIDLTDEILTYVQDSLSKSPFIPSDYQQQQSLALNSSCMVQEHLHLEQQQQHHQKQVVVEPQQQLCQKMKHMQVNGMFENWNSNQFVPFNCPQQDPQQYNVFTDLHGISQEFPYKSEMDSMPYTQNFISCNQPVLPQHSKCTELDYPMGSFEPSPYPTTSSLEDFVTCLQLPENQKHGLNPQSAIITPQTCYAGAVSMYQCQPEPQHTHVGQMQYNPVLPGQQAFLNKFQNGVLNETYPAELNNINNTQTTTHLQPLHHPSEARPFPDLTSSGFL
Sequence of Peroxisome proliferator-activated receptor gamma (Homo sapiens) (P37231 whole entry, looked up): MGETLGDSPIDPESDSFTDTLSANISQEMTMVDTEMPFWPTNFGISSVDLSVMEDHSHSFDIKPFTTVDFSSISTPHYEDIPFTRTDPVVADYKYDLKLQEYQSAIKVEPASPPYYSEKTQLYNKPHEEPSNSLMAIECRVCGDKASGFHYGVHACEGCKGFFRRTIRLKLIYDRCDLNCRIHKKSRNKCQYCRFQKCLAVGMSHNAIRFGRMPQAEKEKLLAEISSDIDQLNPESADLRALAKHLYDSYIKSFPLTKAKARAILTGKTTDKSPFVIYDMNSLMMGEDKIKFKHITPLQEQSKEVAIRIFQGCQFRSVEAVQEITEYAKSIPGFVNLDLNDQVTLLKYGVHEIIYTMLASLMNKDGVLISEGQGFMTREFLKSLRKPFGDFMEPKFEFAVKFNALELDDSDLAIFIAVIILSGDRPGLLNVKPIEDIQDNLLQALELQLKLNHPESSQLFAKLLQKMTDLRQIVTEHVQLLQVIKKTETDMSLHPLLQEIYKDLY
Sequence of Aromatase (Homo sapiens) (P11511 whole entry, looked up): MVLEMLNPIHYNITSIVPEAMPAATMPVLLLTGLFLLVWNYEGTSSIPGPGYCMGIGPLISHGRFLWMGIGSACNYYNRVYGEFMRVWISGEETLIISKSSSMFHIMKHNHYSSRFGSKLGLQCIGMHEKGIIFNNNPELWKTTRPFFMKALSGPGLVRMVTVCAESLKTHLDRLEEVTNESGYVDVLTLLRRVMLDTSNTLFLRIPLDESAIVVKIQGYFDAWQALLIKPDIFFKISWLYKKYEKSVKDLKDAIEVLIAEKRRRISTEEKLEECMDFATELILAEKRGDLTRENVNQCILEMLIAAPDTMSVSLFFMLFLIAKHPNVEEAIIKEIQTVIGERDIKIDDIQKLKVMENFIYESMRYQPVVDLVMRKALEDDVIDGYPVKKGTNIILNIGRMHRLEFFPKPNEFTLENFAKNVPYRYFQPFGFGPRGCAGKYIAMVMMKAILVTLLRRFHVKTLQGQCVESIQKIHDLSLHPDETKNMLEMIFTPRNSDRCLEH

SMILES	Potency [1]	Potency [2]	Potency [3]	Potency [4]	Potency [5]	Potency [6]	Potency [7]	Potency [8]	max activation [9] [%]	Potency [10]	Potency [11]	Potency [12]	Potency [13]	Potency [14]	Potency [15]	Potency [16]	Potency [17]	Potency [9]	Potency [18]
Cc1ccccc1OCC(O)CNCCOc1ccc(C(N)=O)cc1 (stereo unspecified)	inactive	inactive	inactive	inactive	inactive	inactive	inactive	inactive	-2.29	inactive	inactive								
CC(=O)Oc1c(C)cc(OCC(O)CNC(C)C)c(C)c1C (stereo unspecified)	inactive	inactive	inactive	inactive	inactive	inactive	inactive	inactive	-4.59	inactive		inactive	inactive	inactive	10.7 µM [inconclusive] (active)	3.76 µM (active)	inactive		
CSc1nc2cc(Oc3cccc(Cl)c3Cl)c(Cl)cc2[nH]1	23.9 µM (active)		23.7 µM (active)	inactive		inactive	inactive	inactive	-0.842	inactive		13.3 µM (active)	8.41 µM (active)						
CC(C)(S)[C@@H](N)C(=O)O	inactive	inactive	inactive	inactive	inactive	inactive	inactive	inactive	-3.13	inactive		inactive	inactive	inactive					
Nc1ncnc2c1ncn2[C@@H]1O[C@H](COP(=O)(O)OP(=O)(O)OP(=O)(O)O)[C@@H](O)[C@H]1O	6.01 µM (active)	inactive	inactive		inactive	inactive	inactive	inactive	2.22	inactive	inactive				inactive	inactive			
CCCOc1ccc2nc(NC(=O)OC)sc2c1	inactive	inactive	inactive	inactive	4.22 µM (active)	inactive	inactive	inactive		inactive		10.6 µM (active)	2.37 µM (active)	inactive				2.51 µM (active)	
OC[C@@H](O)C(O)[C@H](O)CO	inactive	inactive	inactive	inactive	inactive	inactive	inactive	inactive	-1.82	inactive		inactive	inactive	inactive					
NC(=O)c1ccc[n+]([C@@H]2O[C@H](COP(=O)([O-])OP(=O)(O)OC[C@H]3O[C@@H](n4cnc5c(N)ncnc54)[C@H](O)[C@@H]3O)[C@@H](O)[C@H]2O)c1		inactive	inactive	inactive	inactive	inactive	inactive	inactive	-1.3	inactive		inactive	inactive	inactive	inactive	inactive	inactive		inactive
COc1cc2c(cc1OC)CC(=O)N(CCCN(C)C[C@H]1Cc3cc(OC)c(OC)cc31)CC2	inactive	inactive	inactive	inactive	inactive	inactive	inactive	inactive	-0.416	inactive		inactive	inactive	inactive	inactive	inactive	inactive		inactive
CO[C@H]1O[C@@H]2O[C@@]3(C)CC[C@H]4[C@H](C)CC[C@@H]([C@H]1C)[C@@]24OO3	inactive	inactive	inactive	inactive		inactive	inactive	inactive	-2.27	inactive		inactive		inactive	inactive	inactive	inactive		inactive
C[C@@H]1C[C@H]2[C@@H]3CCC4=CC(=O)C=C[C@]4(C)[C@@]3(F)[C@@H](O)C[C@]2(C)[C@@]1(O)C(=O)COC(=O)c1cccc(S(=O)(=O)O)c1	inactive	inactive	inactive	inactive		inactive	inactive	inactive		inactive		inactive	inactive	inactive	inactive	15 µM (active)		10 µM (active)	
CCOC(=O)c1cc(-c2ccccc2)nc2ccc(C)cc12	inactive	inactive	inactive	inactive	inactive	inactive		inactive	-2.37	inactive	inactive				inactive	inactive	inactive		
CC(C)=CCC/C(C)=C/C=C/C(C)=C/C=C/C(C)=C/C=C/C=C(C)/C=C/C=C(C)/C=C/C=C(\C)CCC=C(C)C	inactive	inactive	inactive	inactive	inactive	inactive		inactive	2.83	inactive		inactive		inactive	7.56 µM [inconclusive] (active)	6.68 µM (active)			inactive
CO[C@H]1C[C@H](O[C@@H]2/C(C)=C/C[C@@H]3C[C@@H](C[C@]4(CC[C@H](C)[C@@H](C5CCCCC5)O4)O3)OC(=O)[C@@H]3C=C(C)/C(=N/O)[C@H]4OC/C(=C\C=C\[C@@H]2C)[C@]43O)O[C@@H](C)[C@@H]1O	inactive	inactive	inactive	inactive		inactive		inactive	-0.144	inactive	inactive								
